Calls of active or inactive are those of the source.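 The calls were made as follows: active = thallium flux through the channel raised or lowered by more than 3 SD from vehicle-only wells, actives on both sides; inactive = the rest.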
How the values were obtained:
Assay in all cases: BK channel mutant inhibitors and activators – cell-based, U2OS BacMam, thallium flux, beta subunits, selectivity assay, profiling panel (AID 1259406);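 also: initial slope of Thallos dye fluorescence rise after thallium is added; log ratio against the mean of 0.3% DMSO vehicle wells on the same plate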
F380Y = conditions: U2OS BacMam BK variants, at 30 µM
F380Y/beta1 = conditions: U2OS BacMam BK variants, at 30 µM
F380Y/beta2Delta = conditions: U2OS BacMam BK variants, at 30 µM
F380Y/beta4 = conditions: U2OS BacMam BK variants, at 30 µM
[1] = biological target: Calcium-activated potassium channel subunit alpha-1 (Homo sapiens) + Leucine-rich repeat-containing protein 26 (Homo sapiens) (UniProt Q12791+Q2I0M4); conditions: U2OS BacMam BK variants, F380Y/Slo1WT/gamma1, at 30 µM
R275C = conditions: U2OS BacMam BK variants, at 30 µM
R275C/beta1 = conditions: U2OS BacMam BK variants, at 30 µM
R275C/beta2Delta = conditions: U2OS BacMam BK variants, at 30 µM
R275C/beta4 = conditions: U2OS BacMam BK variants, at 30 µM
R275C/Slo1WT/beta2 = conditions: U2OS BacMam BK variants, at 30 µM

Measured: log fold change Tl+ flux

Calcium-activated potassium channel subunit alpha-1 (Homo sapiens) + Leucine-rich repeat-containing protein 26 (Homo sapiens), sequence (Q2I0M4 whole entry, looked up, one chain of several): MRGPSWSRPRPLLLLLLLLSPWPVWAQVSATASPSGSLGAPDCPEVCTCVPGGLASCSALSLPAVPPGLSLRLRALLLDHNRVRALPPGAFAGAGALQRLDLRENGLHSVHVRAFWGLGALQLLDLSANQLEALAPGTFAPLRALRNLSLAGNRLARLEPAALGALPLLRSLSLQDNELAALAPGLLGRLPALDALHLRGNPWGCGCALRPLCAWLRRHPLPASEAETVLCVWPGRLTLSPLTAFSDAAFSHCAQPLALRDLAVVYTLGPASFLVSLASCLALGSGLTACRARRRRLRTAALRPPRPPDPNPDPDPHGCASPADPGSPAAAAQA

CN(C)C=NC(=O)c1sc(S(C)(=O)=O)c2c1CCC=C2
active: F380Y 0.147
inactive: F380Y/beta1 0.036 | F380Y/beta2Delta -0.00643 | F380Y/beta4 0.00437 | [1] -0.0666 | R275C 0.00156 | R275C/beta1 -0.0344 | R275C/beta2Delta 0.00771 | R275C/beta4 -0.00153 | R275C/Slo1WT/beta2 0.0518

COC(=O)c1ccc(S(=O)(=O)NNc2ncnc3cc(C(C)(C)C)sc23)n1C
inactive: F380Y 0.00239 | F380Y/beta1 0.00797 | F380Y/beta2Delta 0.0347 | F380Y/beta4 0.0667 | [1] 0.00885 | R275C 0.0131 | R275C/beta1 -0.027 | R275C/beta2Delta 0.00378 | R275C/beta4 -0.0156 | R275C/Slo1WT/beta2 0.0399

COC(=O)C(C#N)=CN(C)C
inactive: F380Y 0.0153 | F380Y/beta1 0.000638 | F380Y/beta2Delta 0.00933 | F380Y/beta4 0.0217 | [1] -0.0293 | R275C 0.0113 | R275C/beta1 0.0127 | R275C/beta2Delta 0.0244 | R275C/beta4 -0.00979 | R275C/Slo1WT/beta2 -0.0171

COC(OC)c1ccc(C#N)c(SC)n1
inactive: F380Y 0.0176 | F380Y/beta1 -0.0051 | F380Y/beta2Delta 0.00992 | F380Y/beta4 0.0407 | [1] -0.00294 | R275C -0.0258 | R275C/beta1 -0.00195 | R275C/beta2Delta 0.0434 | R275C/beta4 -0.0479 | R275C/Slo1WT/beta2 -0.0163

O=C(NCCSCc1ccco1)c1cncc(Br)c1
inactive: F380Y 0.0566 | F380Y/beta1 -0.00628 | F380Y/beta2Delta 0.00549 | F380Y/beta4 0.0375 | [1] 0.0375 | R275C -0.0119 | R275C/beta1 0.0315 | R275C/beta2Delta 0.0453 | R275C/beta4 -0.016 | R275C/Slo1WT/beta2 0.024

Cn1c(C(F)(F)F)nnc1S(=O)(=O)Cc1ccc(-c2csnn2)cc1
active: F380Y/beta4 0.114
inactive: F380Y 0.0645 | F380Y/beta1 0.0098 | F380Y/beta2Delta 0.0485 | [1] 0.00754 | R275C 0.0229 | R275C/beta1 -0.0587 | R275C/beta2Delta 0.0374 | R275C/beta4 -0.0154 | R275C/Slo1WT/beta2 -0.0301

COc1ccc2c(OC(C)=O)coc2c1
inactive: F380Y 0.00358 | F380Y/beta1 -0.0482 | F380Y/beta2Delta -0.00847 | F380Y/beta4 -0.0157 | [1] -0.0163 | R275C 0.00531 | R275C/beta1 -0.00826 | R275C/beta2Delta 0.012 | R275C/beta4 0.0182 | R275C/Slo1WT/beta2 -0.00513

CCCCCCCCCCCC(=O)N1CC(=O)NC(=O)C1
inactive: F380Y -0.0479 | F380Y/beta1 -0.037 | F380Y/beta2Delta -0.0133 | F380Y/beta4 -0.0202 | [1] 0.0655 | R275C -0.0151 | R275C/beta1 -0.0193 | R275C/beta2Delta 0.0154 | R275C/beta4 -0.0342 | R275C/Slo1WT/beta2 0.0104

O=C(c1ncoc1-c1ccccc1)N(Cc1ccccn1)Cc1ccccn1
inactive: F380Y 0.0015 | F380Y/beta1 0.0293 | F380Y/beta2Delta -0.0298 | F380Y/beta4 0.051 | [1] -0.0237 | R275C -0.0056 | R275C/beta1 0.0298 | R275C/beta2Delta 0.0379 | R275C/beta4 0.0394 | R275C/Slo1WT/beta2 0.033

O=[N+]([O-])c1ccc(N2CCSCC2)cc1O
inactive: F380Y -0.0426 | F380Y/beta1 -0.0279 | F380Y/beta2Delta -0.0262 | F380Y/beta4 0.012 | [1] 0.0289 | R275C -0.00302 | R275C/beta1 -0.0429 | R275C/beta2Delta -0.0453 | R275C/beta4 -0.0292 | R275C/Slo1WT/beta2 0.0333

Cc1cccc(N=Cc2cc(Cl)cc(Cl)c2O)c1C
inactive: F380Y 0.049 | F380Y/beta1 0.0694 | F380Y/beta2Delta 0.0737 | F380Y/beta4 0.0885 | [1] 0.078 | R275C 0.0221 | R275C/beta1 0.0155 | R275C/beta2Delta 0.0671 | R275C/beta4 0.00158 | R275C/Slo1WT/beta2 -0.00626

COc1cccc(N2CC(=O)N(NC(=O)NC3CCCCC3)CC2=O)c1
inactive: F380Y -0.0108 | F380Y/beta1 -0.0266 | F380Y/beta2Delta -0.0355 | F380Y/beta4 -0.0285 | [1] 0.0234 | R275C 0.0133 | R275C/beta1 -0.0377 | R275C/beta2Delta -0.0493 | R275C/beta4 -0.00116 | R275C/Slo1WT/beta2 -0.0113

O=c1[nH]nc(N2CCSCC2)[nH]1
inactive: F380Y 0.00841 | F380Y/beta1 0.0329 | F380Y/beta2Delta -0.0177 | F380Y/beta4 0.0123 | [1] -0.0239 | R275C 0.0133 | R275C/beta1 0.000508 | R275C/beta2Delta -0.00725 | R275C/beta4 0.0241 | R275C/Slo1WT/beta2 0.014

Cc1cc2nccc(-c3cccnc3)n2n1
inactive: F380Y -0.0198 | F380Y/beta1 -0.0232 | F380Y/beta2Delta 0.0219 | F380Y/beta4 -0.0149 | [1] -0.0534 | R275C 0.00294 | R275C/beta1 -0.00487 | R275C/beta2Delta -0.00124 | R275C/beta4 0.00702 | R275C/Slo1WT/beta2 -0.00651

CC(C)n1c(SCC(=O)c2ccccc2)nc2cc(Cl)ccc21
inactive: F380Y -0.0377 | F380Y/beta1 -0.0145 | F380Y/beta2Delta -0.0247 | R275C/beta4 -0.0424
active: F380Y/beta4 -0.709 | [1] -1.05 | R275C -0.667 | R275C/beta1 -0.35 | R275C/beta2Delta -0.0838 | R275C/Slo1WT/beta2 -0.173
